Publication PMC4336329 (PLoS ONE, 2015)
Hit rate of the full screen: of about 310,000 compounds, about 14,000 (4.5%) showed an effect of 50% or more. The effect is printed as a negative number. Only a selection was taken, and strong results are over-represented in it overall.

Biological target: human ether-à-go-go-related gene (hERG) potassium channel (human, UniProt Q12809)
Test: primary screen, population patch clamp on CHO cells stably expressing hERG; higher = less effect of the substance
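Note: peak tail current of the secondary pulse compared with the same well before compound.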

human ether-à-go-go-related gene (hERG) potassium channel, sequence (Q12809 whole entry, looked up): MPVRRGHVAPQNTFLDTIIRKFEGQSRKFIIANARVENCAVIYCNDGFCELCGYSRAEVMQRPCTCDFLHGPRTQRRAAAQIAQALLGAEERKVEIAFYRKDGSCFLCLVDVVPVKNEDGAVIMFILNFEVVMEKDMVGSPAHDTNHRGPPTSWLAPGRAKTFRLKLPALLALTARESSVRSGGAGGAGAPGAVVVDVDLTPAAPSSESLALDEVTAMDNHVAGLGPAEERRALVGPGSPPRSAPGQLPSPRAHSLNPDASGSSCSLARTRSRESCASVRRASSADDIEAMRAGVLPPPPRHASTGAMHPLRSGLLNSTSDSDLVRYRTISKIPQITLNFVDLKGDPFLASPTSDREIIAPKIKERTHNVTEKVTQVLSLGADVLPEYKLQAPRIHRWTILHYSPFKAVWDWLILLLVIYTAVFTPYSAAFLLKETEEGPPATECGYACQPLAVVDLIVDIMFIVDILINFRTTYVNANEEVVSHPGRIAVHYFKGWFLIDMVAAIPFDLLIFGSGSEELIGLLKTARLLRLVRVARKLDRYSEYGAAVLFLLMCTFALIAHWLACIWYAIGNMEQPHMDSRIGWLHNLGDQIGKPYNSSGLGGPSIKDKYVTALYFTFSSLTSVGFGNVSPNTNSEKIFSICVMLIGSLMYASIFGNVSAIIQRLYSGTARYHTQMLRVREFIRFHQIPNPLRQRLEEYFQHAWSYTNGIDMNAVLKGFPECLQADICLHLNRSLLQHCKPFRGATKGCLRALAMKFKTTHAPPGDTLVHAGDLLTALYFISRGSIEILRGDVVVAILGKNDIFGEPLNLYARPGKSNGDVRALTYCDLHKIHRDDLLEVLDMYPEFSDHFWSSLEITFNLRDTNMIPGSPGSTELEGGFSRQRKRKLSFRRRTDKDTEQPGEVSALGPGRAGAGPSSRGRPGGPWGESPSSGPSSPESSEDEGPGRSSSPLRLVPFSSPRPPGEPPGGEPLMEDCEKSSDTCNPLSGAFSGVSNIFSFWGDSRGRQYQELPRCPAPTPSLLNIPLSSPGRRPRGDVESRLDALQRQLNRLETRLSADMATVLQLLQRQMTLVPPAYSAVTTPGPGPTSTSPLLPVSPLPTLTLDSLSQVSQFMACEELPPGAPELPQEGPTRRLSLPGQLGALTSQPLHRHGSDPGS

| SMILES | hERG current change (%, negative = inhibition) at 10uM [%] |
| --- | --- |
| O=C(CCC1CCCCC1)NCCN1C2=NC[C@H](Cc3ccc(O)cc3)N2C[C@H]1Cc1ccc(O)cc1 | -4.37 |
| CCN(CC)S(=O)(=O)c1ccc(NS(=O)(=O)c2cccc(C)c2)cc1 | -20.4 |
| O=C(Nc1scc(-c2ccccc2)c1C(=O)O)c1ccco1 | -0.991 |
| O=C(O)C(=O)O.c1ccc(-c2ccccc2OCCCN2CCCCCC2)cc1 | -80.1 |
| CCn1c(C2CCN(S(=O)(=O)c3ccc(OC)cc3)CC2)n[nH]c1=S | -18 |
| C/C(=N/NC(=O)CNC(=O)Cc1ccc(Cl)cc1)c1ccco1 | 4.04 |
| COc1ccc(C(=O)N/N=C/c2ccc(OC)c(CN3CCCc4ccccc43)c2)cc1 | -11.9 |
| COc1ccc(C2C(C(=O)N3CCCC3)CC(=O)N2c2ccc(OC)cc2)cc1 (stereo not shown) | 0.91 |
| O=C(O)COc1cccc2nsnc12 | 4.42 |
| Cc1nc(-c2nc(-c3c(C(=O)NNC(=O)c4ccc(Cl)cc4)noc3C)cs2)cs1 | -35.1 |
| Cc1sc2ncnc(NCCCN3CCCC3=O)c2c1C | 3.27 |
| COc1cccc(NCc2ccc([N+](=O)[O-])s2)c1 | -51 |
| CCCc1ccc(C2=Nn3c(nnc3C(C)C)SC2)cc1 | -6.25 |
| Cc1ccc(CNC(=O)Cn2c([N+](=O)[O-])cnc2C)cc1 | 11.3 |
| NC(=O)CC(NC(=O)Cc1cccc2ccccc12)c1ccc(NCCN2CCCCC2)c([N+](=O)[O-])c1 (stereo not shown) | 7.38 |
| COc1ccc(C(=O)C2CCCN(Cc3cnc(N4CCCC4)s3)C2)cc1OC (stereo not shown) | -44 |
| O=C(NCCCNC(=O)c1ccc(F)cc1)c1ccc(F)cc1 | 7.81 |
| Cn1cc(Br)c(C(=O)Nc2c(F)c(F)c(F)c(F)c2F)n1 | -6.6 |
| C/C(=N\NC(=O)c1ccccc1O)c1ccc(NC(=O)c2ccccc2)cc1 | 15.3 |
| Cc1ccc(C(=O)/C=C/c2ccc(-c3ccccc3[N+](=O)[O-])o2)cc1 | 12.5 |
| COc1cc(/C=C(\C#N)C(=O)Nc2ccccc2F)ccc1OCCN1CCOCC1 | -64.6 |
| CCc1ccc(N/C(N)=N/c2nc(CSc3ccccn3)cc(=O)[nH]2)cc1 | 3.29 |

| SMILES | hERG current change (%, negative = inhibition) at 10uM [%] |
| --- | --- |
| CCOC(=O)N1CCN(C(=O)CCn2c(=S)[nH]c3cc(OCC)c(OCC)cc3c2=O)CC1 | -7.21 |
| CCOC(=O)N1CCN(S(=O)(=O)c2ccc(C(=O)N(CCN(CC)CC)c3nc4ccc(C)cc4s3)cc2)CC1.Cl | -23.8 |
| CC(C)Cn1c(-c2ccco2)csc1=Nc1cccnc1 | 8.45 |
| COc1ccc(S(=O)(=O)N2N=C(c3cccc(NS(C)(=O)=O)c3)CC2c2ccco2)cc1 (stereo not shown) | -3.61 |
| CCOc1ccc(C(=O)NCC(=O)Nc2ncccc2C)cc1OCC | 18 |
| CCOC(=O)C1CCN(C(=O)c2ccc(OCC(=O)Nc3cccc(C(F)(F)F)c3)cc2)CC1 | -55.5 |
| O=C(NC1CCOC1)c1ccc(OC2CCN(CCc3ccccc3)CC2)cc1 (stereo not shown) | -39.8 |
| Cc1cc(CNC(=O)COc2ccc(C#N)cc2)c2ccccc2n1 | -47.2 |
| COc1ccc(N2CCN(CC(O)COc3ccc([N+](=O)[O-])cc3)CC2)cc1.Cl (stereo not shown) | -62.5 |
| COc1ccc(N2C(=O)c3ccccc3NC23CCC(C)CC3)cc1 (stereo not shown) | 4.35 |
| COc1ccccc1-c1nc2n(n1)C(c1cccs1)C(C(=O)Nc1cccnc1)=C(C)N2 (stereo not shown) | -31.7 |
| O=C1N=C(N2CCCC2)S/C1=C\C=C\c1ccccc1 | -32.4 |
| CCC(NC(=O)C1CCCO1)c1ccccc1 (stereo not shown) | 22.8 |
| Cc1cc(C)cc(COc2ccc3c(C)c(CC(=O)O)c(=O)oc3c2C)c1 | -41.4 |
| Cc1ccc(C2C(=O)N(C3CCCC3)CC(=O)N2C2CCCCC2)cc1 (stereo not shown) | -25.4 |
| Cc1c(OC(=O)c2ccc([N+](=O)[O-])cc2)c2c(c[n+]1C)COC(C)(C)OC2.[I-] | 9.15 |
| COc1ccc(S(=O)(=O)Nc2ccccc2-c2nnn(CC(=O)Nc3ccccc3OC)n2)cc1 | 5.49 |
| CCOC(=O)c1[nH]c2ccc(Br)cc2c1NC(=O)CCN1CCCC(C)C1 (stereo not shown) | -73.1 |
| Cn1c(COc2ccccc2O)[n+](C)c2ccccc21.[Br-] | 15.8 |
| CCOC(=O)C1=NN(C(=O)Cc2ccccc2)C(O)(C(C)(C)C)C1 (stereo not shown) | 9.74 |
| CCCCn1nnc(NC(=O)c2ccc(-c3ccccc3[N+](=O)[O-])o2)n1 | -14.2 |
| O=C(Nc1cc([N+](=O)[O-])ccc1N1CCOCC1)c1cccs1 | 1.15 |

| SMILES | hERG current change (%, negative = inhibition) at 10uM [%] |
| --- | --- |
| CN(C)S(=O)(=O)c1cccc(NC(=O)C2Cc3ccccc3CN2C(=O)c2ccccc2)c1 (stereo not shown) | 4.2 |
| O=C(NNS(=O)(=O)c1ccccc1)C1CCCCC1 | 6.38 |
| CC1(C)OC(=O)C(=CNc2cccc(C(=O)O)c2)C(=O)O1 | 18.7 |
| C=CCSc1nccc(-c2nn(-c3ccc(C)cc3)ccc2=O)n1 | -8.82 |
| COc1cc(SC)ccc1C(=O)NCCNC(=O)c1nonc1N | -6.81 |
| CC1CCCC(C)N1c1ccc(S(=O)(=O)N2CCOCC2)cc1Cl (stereo not shown) | 11.5 |
| CN1C(=O)/C(=C/c2cccc(Cl)c2)Sc2ccc(C(=O)N3CCOCC3)cc21 | -50.3 |
| Cn1c(=O)[nH]c(=O)c2c1nc(N1CCNCC1)n2Cc1cccc2ccccc12 | -16.4 |
| CC(NS(C)(=O)=O)C(c1cccs1)N1CCN(c2ccccc2F)CC1 (stereo not shown) | 6.04 |
| CCn1cnc2cc(NCc3ccc(Br)cc3)ccc21 | -61.3 |
| Cc1cccc(NC(=O)c2ccc(-c3ccccc3[N+](=O)[O-])o2)c1 | -55.2 |
| COc1cccc(CNC(=O)CCC2CCCN(C(=O)Cc3ccccc3F)C2)c1 (stereo not shown) | -7.61 |
| Cc1nc2ccc(Br)cn2c1NC(C)(C)C | -20.9 |
| C[n+]1ccccc1/C=N/O.[Cl-] | 17.3 |
| O=C(NC1CCCCC1)C(c1ccc(F)cc1)N(CCN1CCOCC1)C(=O)c1ccc(-c2ccccc2)[nH]1 (stereo not shown) | 24.4 |
| Cc1cc(N(C)Cc2ccccc2)nc(-c2ccccc2)n1 | -24.1 |
| C#Cc1ccc([C@@H]2C=C(C(=O)N3CCN(Cc4ccccc4)CC3)O[C@H](OCCCCO)C2)cc1 | -56 |
| N#CCCN1CCN(Cc2cc(-c3ccccc3)ccc2O)CC1 | -48.8 |
| CCCOc1ccc(OCCCCNC(C)CC)cc1.O=C(O)C(=O)O (stereo not shown) | -18.9 |
| COC(=O)c1cc2oc3ccccc3c2n1Cc1ccccn1 | -8.74 |
| c1ccc(-n2c(Cc3cccnc3)nc3cnccc32)cc1 | -50.5 |
| Cc1cccc(-c2onc3ccc(C4(C)OCCO4)cc23)c1 | -1.6 |

| SMILES | hERG current change (%, negative = inhibition) at 10uM [%] |
| --- | --- |
| CCCC(=O)NC(=S)Nc1cccc(Cl)c1N1CCCCC1 | 14.1 |
| NS(=O)(=O)c1ccc(NC(=O)COC(=O)c2ccc3c(c2)OCCO3)cc1 | 24 |
| Cc1cc2cc3c(cc2nc1SCc1ccccn1)OCCO3 | 5.43 |
| Cc1nc2ccccc2n1CC(O)COc1ccc(Br)cc1 (stereo not shown) | -49.9 |
| O=C(COc1ccc(S(=O)(=O)N2CCCCC2)cc1)NCc1cccnc1 | 3.06 |
| O=C(c1cc(C2CC2)on1)N1CCCC(N2CCN(c3ccc(F)cc3)CC2)C1 (stereo not shown) | -63.7 |
| Cc1ccc2nc3sc(C(=O)N4CCCc5ccccc54)c(N)c3cc2c1 | 2.69 |
| COc1ccc(NC(=O)CSc2ccc3nnc(-c4cccnc4)n3n2)cc1 | -50.4 |
| Cc1ccccc1NC(=O)c1nn(C)c(C(=O)Nc2ccccc2C)c1[N+](=O)[O-] | 0.0696 |
| O=[N+]([O-])c1ccc(C2=CSC3=NCCN23)cc1 | -32.9 |
| Cc1ccc(-n2nnc3ccccc3c2=O)cc1C | -2.63 |
| O=[N+]([O-])c1ccc(Oc2ccc(S(=O)(=O)N3CCOCC3)cc2)cc1 | -63.4 |
| COc1cccc(C2=NOC(C(=O)NCc3cccnc3)C2)c1 (stereo not shown) | 35.6 |
| c1ccc(CSc2nnc3ccc(-c4ccncc4)nn23)cc1 | -58.3 |
| COc1ccc(-c2nc3ccc(C(=O)NCCCN4CCOCC4)cc3nc2-c2ccc(OC)cc2)cc1 | 9.44 |
| O=C1C(Oc2ccc(Cl)cc2)C(c2ccc3c(c2)OCO3)N1CC1CCCO1 (stereo not shown) | -28.3 |
| O=C(N/N=C/c1cc([N+](=O)[O-])c(N2CCOCC2)cc1N1CCOCC1)c1cccnc1 | -22.4 |
| COc1ccccc1CNC(=O)c1cc(C)nn1-c1ccccc1 | 1.87 |
| COc1ccc(S(=O)(=O)NCc2cccnc2)cc1NC(=O)c1ccccc1 | -3.99 |
| Cc1onc(-c2ccccc2)c1C(=O)OCc1nnc(-c2ccccc2)o1 | -15.6 |
| COc1ccc(CNC(=O)CCC(=O)N2CCN(S(=O)(=O)c3ccc(Cl)cc3)CC2)cc1 | 22.3 |
| COc1ccc(C)cc1NC(=O)CCN1CCN(c2ccccc2)CC1 | -10.3 |
